Records with an inconclusive call do not appear. Active and inactive are the calls of the source. Calls come from the whole dose curve; as a rule, active = well fitted curve in the direction sought with a large enough effect; inconclusive = small, poorly fitted or top-dose-only effect, or another doubt; inactive = no such curve, though single readings can be large or run the other way.
Experiment: Secondary Assay for Activators of Human Pyruvate Kinase M2 isoform - Cell Titer Glo Cytotoxicity for Probe SAR
Settings: HeLa viability, CellTiter-Glo ATP luminescence, 24 h; series mostly up to 58.2 µM
Protocol: NIH Chemical Genomics Center [NCGC]
Matthew G. Vander Heiden, M.D., Ph.D. [Harvard Medical School, 77 Avenue Louis Pasteur, Boston, MA 02115]
We have identified a series of activators of the M2 isoform of human pyruvate kinase. The assay described here examines the cytotoxicity of these compounds by measuring the total ATP content of Hela cells after 24 hrs of exposure to compound.
500 Hela cells/ 4ul in media (DMEM with high glucose, 10% FBS, 1x Pen Strep, 1x NEAA) were dispensed into a white solid 1536-microwell plate with a Thermo Multidrop. The plates were incubated at 37 degrees Celsius for 24 hours. The cells were then treated with compounds using the Kalypsys pin tool, delivering 23 nl of test compounds and the control doxorubicin. The plates were then incubated for an additional 24 hours at 37 degrees C after which 4 ul of Promega Cell-Titer Glo was dispensed using the Thermo Multidrop. The plates were incubated at room temperature for 10 min before reading luminescence on the Perkin Elmer ViewLux with images collected with 2x binning and a 5 sec exposure time.

| SMILES | outcome |
| --- | --- |
| O=C1CCc2cc(S(=O)(=O)Nc3ccc(Cl)c(Cl)c3)c(F)cc2N1 | inactive |
| O=C1c2ccccc2C(=O)N1c1ccc(O)cc1 | inactive |
| CC(C)Nc1cccc(S(=O)(=O)N2CCCN(S(=O)(=O)c3ccc4c(c3)OCCO4)CC2)c1 | inactive |
| Cc1ccc(Cl)cc1NS(=O)(=O)c1cc2c(cc1Cl)CCC(=O)N2 | inactive |
| Cc1ccc(NS(=O)(=O)c2ccc3c(c2)NC(=O)CO3)cc1C | inactive |
| CCNc1cccc(S(=O)(=O)N2CCCN(S(=O)(=O)c3ccc4c(c3)OCCO4)CC2)c1 | inactive |
| COc1cccc(NS(=O)(=O)c2ccc3c(c2)CCC(=O)N3)c1 | inactive |
| O=C1c2ccccc2C(=O)N1c1cccc2ncccc12 | inactive |
| Cc1ccc2nc(-c3ccc(C)o3)c(Nc3ccc4c(c3)OCO4)n2c1 | inactive |
| O=C1c2ccccc2C(=O)N1c1cc(=O)c2ccccc2[nH]1 | inactive |
| Cc1ccc(NS(=O)(=O)c2ccc3c(c2)oc(=O)n3C)cc1C | inactive |
| O=C1CCc2cc(S(=O)(=O)Nc3cccc(F)c3)ccc2N1 | inactive |
| O=C1c2ccccc2C(=O)N1Cc1ccccc1 | inactive |
| O=C1CCc2cc(S(=O)(=O)Nc3cccc(-c4ccccc4)c3)ccc2N1 | inactive |
| Cc1ccc(Nc2c(-c3ccc(C)o3)nc3ccccn23)cc1 | inactive |
| CCNc1cccc(S(=O)(=O)N2CCN(S(=O)(=O)c3ccc4c(c3)OCCO4)CC2)c1 | inactive |
| Cc1ccc(NS(=O)(=O)c2ccc3c(c2)CCN(C(=O)C(F)(F)F)C3)cc1C | inactive |
| O=C1CCc2cc(S(=O)(=O)Nc3cc(F)cc(Cl)c3)c(F)cc2N1 | inactive |
| COc1ccc(-c2nc3cccc(C)n3c2Nc2ccc(C)cc2)cc1 | inactive |
| Cc1ccc(Cl)cc1NS(=O)(=O)c1cc2c(cc1F)NC(=O)CC2 | inactive |

| SMILES | outcome |
| --- | --- |
| Cc1ccc(NS(=O)(=O)c2cc3c(cc2Cl)NC(=O)C3)cc1C | inactive |
| Cc1ccc(NS(=O)(=O)c2cc3c(cc2-c2ccccc2)NC(=O)CO3)cc1C | inactive |
| Cc1ccc(NS(=O)(=O)c2ccc3c(c2)N(C)C(=O)CO3)cc1C | inactive |
| O=S1(=O)N=C(Oc2ccccc2)c2ccccc21 | inactive |
| Cc1ccc(NS(=O)(=O)c2cc3c(cc2N(C)C)CCC(=O)N3)cc1C | inactive |
| Cc1cc(C)n2c(Nc3ccccc3)c(-c3ccc(C)o3)nc2n1 | inactive |
| COc1cc(N2C(=O)c3ccccc3C2=O)c2ncccc2c1 | inactive |
| CSc1cc2c(s1)c1cnn(Cc3cccc(O)c3)c(=O)c1n2C | inactive |
| COc1ccccc1N1C(=O)c2ccccc2C1=O | inactive |
| Cc1c(Cl)cccc1NS(=O)(=O)c1cc2c(cc1Cl)CCC(=O)N2 | inactive |
| Cc1ccc(NS(=O)(=O)c2cc3c(cc2C)OCC(=O)N3)cc1C | inactive |
| Cc1cccc(OC2=NS(=O)(=O)c3ccccc32)c1 | inactive |
| COc1ccc(Nc2c(-c3ccc(C)o3)nc3ccccn23)cc1 | inactive |
| O=C1CCc2cc(S(=O)(=O)Nc3cccc(Cl)c3)ccc2N1 | inactive |
| O=C1CCc2cc(S(=O)(=O)Nc3ccccc3F)ccc2N1 | inactive |
| O=C1CCc2cc(S(=O)(=O)NCc3ccccc3)ccc2N1 | inactive |
| Cc1ccc(Nc2c(-c3ccsc3)nc3cccc(C)n23)cc1 | inactive |
| Cc1ccc(NS(=O)(=O)c2cc3c(cc2-c2ccsc2)NC(=O)CO3)cc1C | inactive |
| Cc1ccc(NS(=O)(=O)c2cc3c(cc2/C=C/c2ccccc2)NC(=O)CO3)cc1C | inactive |
| O=C1CCc2cc(S(=O)(=O)Nc3cccc(B(O)O)c3)ccc2N1 | inactive |
